Out of some 1,100 compounds screened, about 760 (69%) were called active. How the calls were made is not given here. So high a share suggests a set chosen from earlier hits. The list shows a part of the results.

Results on 44 molecules are retold here after PubChem BioAssay AID1259417 (TB Discovery Research, Infectious Disease Research Institute, 2018).

The nature of this test: M. tuberculosis growth inhibition, HTS (AID 1259417).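 Further: bacteria grown with compound for 5 days at 37 °C.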 The note with it: stronger effect = higher value, concentration not given here.
Where [1] appears, read: M. tuberculosis DsRed fluorescence growth inhibition.
[2] abbreviates: M. tuberculosis growth inhibition.

For the molecule `O=C(Oc1cccc2cccnc12)c1ccco1`, the inhibition (commonly the relative decrease from the control value, in per cent) by setting is: under setting [1], 101% (active); under setting [2], 99.7%.

In the case of `COc1ccccc1-c1nnc(Nc2nc3c(F)cccc3s2)o1`, the inhibition runs as follows: under setting [1], 30.8% (active); under setting [2], 84.8%.

For `O=C(CC12CC3CC(CC(C3)C1)C2)Nc1ccc(F)c(Cl)c1`, the inhibition was 98.3% (active) under setting [1] and 95.1% under setting [2].

`Brc1ccc(Nc2nc(-c3ccccn3)cs2)cc1`: the inhibition under setting [1] was 91% (active) and the inhibition under setting [2] amounted to 94.1%.

For the molecule `COc1cc(OC)cc(C(=O)NC(=S)N2CCCCCC2)c1`, the inhibition reads like this: under setting [1], 3.24% (inactive); under setting [2], -3.75%.

As to `CCOC(=O)COc1ccc2c(=O)c(-c3ccc(OC)c(OC)c3)c(C(=O)OCC)oc2c1`, the inhibition is 34.4% (active) under setting [1] and 64.4% under setting [2].

`COC(=O)COc1ccc(NC(=O)c2ccc3c(c2)C(=O)N(C(C)(C)C)C3=O)cc1`: the inhibition runs as follows: under setting [1], 69.9% (active); under setting [2], 88.2%.

As to `CCOC(=O)c1c(NC(=O)COc2ccc(C(C)C)cc2)sc2c1CCC2`, the inhibition is, setting by setting: under setting [1], 44.6% (active); under setting [2], 99.6%.

For the molecule `COC(=O)CSc1ncnc2c1nnn2Cc1ccc(F)cc1`, the inhibition was 99.8% (active) under setting [1] and 99.8% under setting [2].

Take `CCCn1nnnc1NC(=O)c1cccs1`: the inhibition is, setting by setting: under setting [1], 18.2% (inactive); under setting [2], 29.4%.

As for `Cn1c(Sc2ccc([N+](=O)[O-])c3cccnc23)nnc1-c1ccccc1`, the inhibition under setting [1] was 12% (inactive) and the inhibition under setting [2] came to 20.3%.

Regarding `Cc1cccc(Nc2nnc(SCC(=O)Nc3cccnc3Cl)s2)c1`, the inhibition reads like this: under setting [1], 3% (inactive); under setting [2], 14.2%.

As to `O=C(Nc1nnc(-c2ccc(Br)cc2)o1)c1cc(Cl)sc1Cl`, the inhibition under setting [1] was 8.56% (inactive) and the inhibition under setting [2] was 28.1%.

For `Cc1ccc2oc(-c3cc(NC(=O)Cc4ccccc4)ccc3Cl)nc2c1`, the inhibition is, setting by setting: under setting [1], 88% (active); under setting [2], 49.9%.

As to `CCc1ccc(OCC(=O)NNC(=O)c2cnccn2)c(Br)c1`, the inhibition under setting [1] is 93.6% (active) and the inhibition under setting [2] was 95.4%.

As to `CCOc1ccc(-c2nnc(SCC(=O)Nc3cc(C)on3)o2)cc1`, the inhibition runs as follows: under setting [1], -1.63% (active); under setting [2], 32.7%.

`CCCOc1ccc(C2Oc3ccc(Br)cc3C=C2[N+](=O)[O-])cc1OC` (stereo not drawn): the inhibition reads like this: under setting [1], 10.3% (active); under setting [2], 37.5%.

`CCOC(=O)CSc1nc2c(c(-c3ccc(C)o3)c1C#N)CCCC2`: the inhibition by setting is: under setting [1], 21.7% (inactive); under setting [2], 28.1%.

`Cc1cc(NC(=O)CSc2nnc(Cc3ccccc3)o2)no1`: the inhibition runs as follows: under setting [1], -2.93% (inactive); under setting [2], 6.89%.

With `O=C(c1ccco1)N(CCCn1ccnc1)c1nc2c(F)cccc2s1`, the inhibition is, setting by setting: under setting [1], 91.1% (active); under setting [2], 97.4%.

In the case of `O=C(Nc1nnc(-c2ccc(Cl)cc2)o1)c1ccccc1Br`, the inhibition is, setting by setting: under setting [1], 12.4% (active); under setting [2], 44.2%.

For `CCOC(=O)COc1ccc2ccccc2c1C=C(C)[N+](=O)[O-]`, the inhibition is, setting by setting: under setting [1], 24% (inactive); under setting [2], 10.8%.

In the case of `FC(F)(F)c1cccc(-n2cc(-c3ccccc3)c3c(NCc4cccnc4)ncnc32)c1`, the inhibition reads like this: under setting [1], 4.11% (inactive); under setting [2], -14%.

As for `CCOC(=O)Cn1nnc(-c2ccc(OCc3ccccc3F)cc2)n1`, the inhibition is, setting by setting: under setting [1], 50% (active); under setting [2], 91.6%.

As to `COC(=O)C(CC(=O)c1ccc(Br)cc1)n1ccnc1` (stereo not drawn), the inhibition under setting [1] was 100% (active) and the inhibition under setting [2] came out at 100%.

For the molecule `c1ccc(CCN(Cc2ccccc2)C2CCN(Cc3c[nH]c4ccccc34)CC2)cc1`, the inhibition reads like this: under setting [1], 2.96% (inactive); under setting [2], -21.5%.

On to `COC(=O)CSc1nc(N)c2c3c(sc2n1)CCCC3`, for which the inhibition is, setting by setting: under setting [1], 44.7% (active); under setting [2], 75%.

On to `Cc1cc(C)n(-c2nc(NC(C)C)nc(NC(C)C)n2)n1`, for which the inhibition under setting [1] was 43.1% (active) and the inhibition under setting [2] came out at 41.4%.

Regarding `CCc1ccc(/C=C/C(=O)C2C(=O)c3ccccc3C2=O)cc1`, the inhibition was 100% (active) under setting [1] and 99.5% under setting [2].

For `O=c1cc(-c2c(F)c(F)c(F)c(F)c2F)oc2ccccc12`, the inhibition under setting [1] is 99.2% (active) and the inhibition under setting [2] was 96.4%.

For `CNc1nc(N2CCc3ccccc32)ncc1F`, the inhibition is 100% (active) under setting [1] and 99.7% under setting [2].

For `O=C(C=Cc1cccs1)N1CCN(Cc2ccc3c(c2)OCO3)CC1`, the inhibition runs as follows: under setting [1], 99.4% (active); under setting [2], 100%.

In the case of `Cc1ccc(NC(=O)CSc2ccc(-c3ccccn3)nn2)cc1`, the inhibition under setting [1] was 89% (active) and the inhibition under setting [2] was determined as 97.4%.

For the molecule `CSc1ncc(C(=O)Nc2cccc(C(F)(F)F)c2)cn1`, the inhibition runs as follows: under setting [1], 12.9% (inactive); under setting [2], 15.6%.

With `c1ccc(OCc2nn3c(-c4n[nH]c5c4CCC5)nnc3s2)cc1`, the inhibition is, setting by setting: under setting [1], 99.1% (active); under setting [2], 99.6%.

Regarding `O=C(/C=C/c1cccc([N+](=O)[O-])c1)c1cccs1`, the inhibition was 94.6% (active) under setting [1] and 96.5% under setting [2].

As for `N#Cc1cc2c(nc1SCC(=O)OCc1ccccc1)CCC2`, the inhibition runs as follows: under setting [1], 99.7% (active); under setting [2], 99.7%.

In the case of `CCCC(=O)Nc1nnc(-c2ccc(C)cc2C)o1`, the inhibition runs as follows: under setting [1], 2.17% (inactive); under setting [2], 26.4%.

Take `Nc1ccccc1NCCOc1ccccc1`: the inhibition reads like this: under setting [1], 98.3% (active); under setting [2], 98.7%.

As for `O=C(Nc1ccc2c(c1)OCCO2)c1cccc2nc3ccccc3nc12`, the inhibition by setting is: under setting [1], 97.2% (active); under setting [2], 96.7%.

As for `CCOC(=O)c1c(NC(=O)c2c(F)c(F)c(F)c(F)c2F)sc2c1CCCCC2`, the inhibition reads like this: under setting [1], 97.9% (active); under setting [2], 96.2%.

Turning to `COC(=O)c1cc(NC(=O)CC23CC4CC(CC(C4)C2)C3)cc(C(=O)OC)c1`, the inhibition is 11.6% (inactive) under setting [1] and -29% under setting [2].

Consider `C=CCc1cc(C)ccc1OCCCCn1ccnc1`, for which the inhibition reads like this: under setting [1], 99.4% (active); under setting [2], 100%.

For the molecule `Cc1cc(O)ccc1Nc1nc(-c2ccccn2)cs1`, the inhibition by setting is: under setting [1], 71.9% (active); under setting [2], 77.7%.
